RE007 growth inh: less growth of the S. pombe RE007 Vpr strain; S. pombe RE007 Vpr strain, BacTiter-Glo ATP luminescence, 24 h; Potency, µM (highest dose often 92.2 µM), without a hit: at the top dose activity change, negative = less growth, hits mostly inhibitors; 360,000 tested, 0.21% active; active = well fitted falling curve with a large enough effect; inconclusive = small, poorly fitted or top-dose-only effect; inactive = no such curve, though single readings can be large or run the other way; note: nearly all actives have a fitted effect of over 50% in size
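Fission yeast RE007 carrying one integrated HIV-1 vpr copy, seeded at OD 0.01 in PMG+AL medium with 23 nL pinned compound. Grown 24 h at 30 degrees; viability read by BacTiter-Glo luminescence after 5 min.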
FBPA Giardia inh: blocks Giardia fructose-bisphosphate aldolase activity; purified Giardia FBPA; 290,000 tested, 0.71% active; AID 2451; Potency, µM (highest dose often 59.6 µM), without a hit: at the top dose activity, negative = inhibition, hits mostly inhibitors; A8B2U2; note: nearly all actives have a fitted effect of over 55% in size
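Giardia FBPA (40 nM reagent) was preincubated 10 min at RT with compound (up to 57.5 uM final), then substrate plus GAPDH/TPI/NAD/arsenate coupling system with diaphorase/resazurin was added; resorufin fluorescence (525/598 nm) was read after 20 min.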
LmPK inh: blocks Leishmania mexicana pyruvate kinase activity. Q27686. purified LmPK, Kinase-Glo ATP luminescence, 1 h. Potency, µM (series often up to 57.5 µM), for inactives: at the top dose activity change, negative = inhibition, actives largely listed as inhibitors. 290,000 tested, 0.37% active
Target sequence (Q27686 whole entry, looked up): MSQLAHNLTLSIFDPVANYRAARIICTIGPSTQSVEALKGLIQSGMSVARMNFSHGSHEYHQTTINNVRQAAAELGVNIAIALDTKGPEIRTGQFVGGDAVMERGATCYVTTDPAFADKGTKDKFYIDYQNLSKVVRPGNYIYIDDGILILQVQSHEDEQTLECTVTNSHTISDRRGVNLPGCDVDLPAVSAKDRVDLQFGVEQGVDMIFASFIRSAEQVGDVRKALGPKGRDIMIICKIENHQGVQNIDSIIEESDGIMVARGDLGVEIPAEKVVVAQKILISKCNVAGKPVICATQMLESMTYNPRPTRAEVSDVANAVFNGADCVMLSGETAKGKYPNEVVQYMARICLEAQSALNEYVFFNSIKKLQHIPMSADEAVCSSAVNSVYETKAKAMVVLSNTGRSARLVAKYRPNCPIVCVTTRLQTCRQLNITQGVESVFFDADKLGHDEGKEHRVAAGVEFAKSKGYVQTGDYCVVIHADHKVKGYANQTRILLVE
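Screened at intermediate enzyme activity to detect both inhibitors and activators: LmPK at 0.1 nM, with a 0.5 nM enzyme column as activation reference. PEP 0.5 mM, ADP 0.1 mM; ATP detected by luminescence after 1 h.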
Tb PYK inh: T. brucei pyruvate kinase inhibition; TbPYK enzyme, Kinase-Glo Plus ATP luminescence, 45 min; Q57TT1; 410,000 tested, 0.12% active; AID 624173; Potency, µM (highest dose often 76.8 µM), for the others: at the top dose activity, negative = inhibition, hits mostly inhibitors; note: nearly all actives have a fitted effect of over 50% in size
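Enzyme and substrate buffer are dispensed first and compound is pin-transferred. ADP at 130 uM final then starts the reaction, which runs 45 min at room temperature. Detection reagent is added for 10 min before luminescence is imaged.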
Sm TGR block: inhibitors of Schistosoma mansoni thioredoxin glutathione reductase | Q962Y6 | purified TGR, DTNB reduction, TNB absorbance 405 nm | Potency, µM (highest dose often 114 µM), without a hit: at the highest dose activity change, negative = inhibition, hits mostly inhibitors | 360,000 tested, 3% active; note: nearly all actives have a fitted effect of over 60% in size
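Kinetic colorimetric format: TGR-catalysed, NADPH-driven DTNB reduction monitored via TNB absorbance. Enzyme dispensed at 20 nM; compound exposure 15 min at room temperature before reaction start.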
Active calls of the source: *; ? = inconclusive; · = no result given; ! = a repeat was not active; [ ] = another dose, or the depositor's remark. In the library only some 3.3% were active in any assay of this set; here they are far more common. Unless noted, calls come from the whole dose curve; as a rule, active = well fitted curve in the direction sought with a large enough effect; inconclusive = small, poorly fitted or top-dose-only effect, or another doubt; inactive = no such curve, though single readings can be large; an effect the other way counts as inactive or inconclusive. % is set by controls: 0 for no effect and ±100 for the full control effect; potency is the fitted concentration of half-maximal effect.

SMILES	RE007 growth inh	FBPA Giardia inh	LmPK inh	Tb PYK inh	Sm TGR block
O=C(CCc1nnc(-c2ccsc2)o1)NCc1ccccc1OC(F)(F)F	-4.7%	0.3%	3.6%	-2.6%	-0.2%
COc1cc(OC)cc(C(=O)NNC(=O)CCNS(=O)(=O)c2ccc(C)c(C)c2)c1	4.7%	·	·	-0.2%	-2.5%
COc1ccc(NC(=O)c2c(N)no[n+]2[O-])cc1	2.8%	2.0%	-4.1%	3.1%	-14.4%
O=C(O)CCc1ccc(-c2cccs2)o1	?	-13.1%	18.8%	?	0.708µM*
CC(C)COc1ccc(/C(O)=C2/C(=O)C(=O)N(CCN(C)C)C2c2ccncc2)cc1 (stereo unspecified)	6.1%	-4.5%	1.2%	0.8%	-25.0%
CCOc1ccc(-c2nc(CSCC(=O)N3CCN(C(=O)c4ccco4)CC3)c(C)o2)cc1	-14.6%	-8.8%	12.4%	0.0%	89.1µM*
C=C[C@]1(C)C=C2CCC3[C@](C)(CCC[C@@]3(C)C(=O)O)C2CC1 (stereo partly specified)	-27.1%	·	·	-4.0%	-2.6%
O=C(NCC(c1cccs1)N1CCOCC1)c1ccc(Br)o1 (stereo unspecified)	11.6%	-16.7%	8.9%	0.1%	25.1µM*
O=C(CCNc1ccccc1)c1cccc([N+](=O)[O-])c1	11.2µM*	-4.4%	-0.3%	3.0%	0.447µM*
COc1ccc(N(C(=O)c2ccco2)S(=O)(=O)c2cccs2)cc1	14.2%	13.9%	2.3%	-8.9%	?
CCOC(=O)c1cnc2ccc(C(=O)OC)cc2c1NCCN1CCOCC1	-14.1%	-15.7%	-4.2%	0.0%	31.6µM*
COc1ccc(NC(=O)C2CCCN(C(=O)Nc3ccc(F)cc3)C2)cc1 (stereo unspecified)	-0.9%	-10.5%	-1.9%	-6.2%	-0.7%
Cc1cc2ncn(-c3ncccc3[N+](=O)[O-])c2cc1C	-9.7%	-1.1%	-10.5%	0.1%	44.7µM*
CCCCn1c(N)c(N(CCOC)C(=O)c2ccc(-c3ccc(Cl)cc3)o2)c(=O)[nH]c1=O	-2.3%	·	·	-11.2%	44.7µM*
CCOC(=O)CNC(c1ccccc1)c1cc(Br)ccc1NC(=O)CCN1CCOCC1 (stereo unspecified)	16.1%	-2.2%	1.0%	-21.5%	6.31µM*
CC1CCN(CC(=O)c2cccc(C(F)(F)F)c2)CC1	-7.0%	?	0.1%	-4.9%	35.5µM*
CC(=O)c1cccc(NC(=S)NC(=O)c2cccc(C)c2)c1	·	-21.5%	-1.0%	-7.1%	28.2µM*
CCOc1ccc(CN(C)C(=O)CCl)cc1	-11.8%	3.0%	-0.2%	-3.4%	15.8µM*
O=C(Nc1ccccc1N(C(=O)c1ccco1)S(=O)(=O)c1cccs1)c1ccco1	9.0%	2.3%	4.9%	2.5%	44.7µM*
COCCCN(C(=O)c1cc(-c2ccco2)nc2ccccc12)c1c(N)n(Cc2ccccc2)c(=O)[nH]c1=O	-4.1%	·	·	-5.2%	15.8µM*
Cn1c(Br)nc2c1c(=O)n(CC(O)COc1ccccc1)c(=O)n2C (stereo unspecified)	6.3%	-27.2%	-0.5%	6.9%	50.1µM*
COC(=O)c1c(NC(=O)CN2CCC3(O)CCCCC3C2c2ccccc2OC)sc(C)c1C (stereo unspecified)	·	-3.7%	0.7%	-2.5%	19.3%
Cc1ccccc1CNCCSc1nnnn1C	·	·	·	-2.5%	-1.1%
COc1ccc(NC(=O)N2CCCc3ccccc32)cc1	-9.8%	-6.2%	-6.4%	-3.7%	-9.0%
CCOc1ccc(N2C(=O)C(Cl)=C(N3CCOCC3)C2=O)cc1	24.7%	-0.5%	0.7%	-12.1%	22.4µM*
SMILES	RE007 growth inh	FBPA Giardia inh	LmPK inh	Tb PYK inh	Sm TGR block
O=C(NCc1ccc(F)cc1)C(c1ccccc1)c1ccccc1	0.2%	8.1%	0.8%	-2.1%	4.6%
COCCN1C(=O)c2oc3cc(C)c(C)cc3c(=O)c2C1c1cccc(O)c1 (stereo unspecified)	-3.7%	·	·	6.3%	·
CCCCS(=O)(=O)c1oc(-c2cccs2)nc1S(=O)(=O)c1ccc(F)cc1	·	·	·	1.2%	1.58µM*
CCN(CC)Cc1cc(C(C)=O)ccc1OCC(C)C	-3.7%	12.0%	9.3%	0.5%	17.8µM*
Nc1c(C(=O)N2CCOCC2)sc2nc3c(cc12)CCCC3	23.7%	-2.4%	?	?	3.0%
Cc1ccc(S(=O)(=O)CCC(=O)OCc2nc(N)nc(Nc3ccccc3C)n2)cc1	8.4%	·	·	-1.9%	-2.4%
Cc1ccc(C(=O)CSc2nnc3c4ccccc4nc(Cc4ccccc4)n23)cc1	2.3%	-9.5%	1.4%	2.7%	-3.7%
Cc1ccc(C)c(N2CCN(C(=O)CCS(=O)(=O)c3ccc4c(c3)oc(=O)n4C)CC2)c1	9.4%	·	5.5%	0.7%	39.8µM*
O=C1CC(N2CCC(C(=O)N3CCCCC3)CC2)C(=O)N1 (stereo unspecified)	-21.7%	1.5%	-1.6%	4.9%	31.6µM*
O=C(O)c1cc(-c2ccccc2)n[nH]1	·	-0.3%	-7.8%	0.2%	-2.2%
O=C(O)C1CCCCN1C(=O)c1cc2c(s1)CCCCC2 (stereo unspecified)	5.6%	·	·	-0.8%	3.8%
CCN1CCN(C(c2ccccc2F)c2c(O)cc(C)n(CCOC)c2=O)CC1 (stereo unspecified)	·	·	·	1.0%	7.94µM*
O=C1Nc2ccc(Br)cc2/C1=N\N=C\C1=C(N2CCOCC2)C(=C/c2ccccc2)/CC1	-20.7%	·	·	-19.5%	·
Nc1c(C(=O)N2CCOCC2)sc2nc3c(cc12)CCC3	13.6%	-4.1%	15.8µM*	2.0%	4.3%[57.1 µM]
CC(C)(C)c1ccc(NC(=O)COC(=O)c2ccc3ncsc3c2)cc1	10.5%	·	·	-8.1%	-13.7%
CCN(CC(=O)Nc1ccc(OC)cc1)C(=O)c1cc2c(s1)CCCCC2	3.4%	·	·	3.9%	-3.8%
COc1ccc(NC(=O)N2CCc3ccccc32)cc1	?	-25.6%	12.6µM*	?	-13.9%
CCc1ccc(NC(=O)c2cc3c(=O)n(Cc4cccs4)ccc3nc2C)cc1	·	·	·	5.8%	8.6%
CCN(Cc1ccccc1)C(=O)c1cc2c(OC)c(OC)c(OC)cc2[nH]1	-12.4%	4.6%	0.2%	1.1%	35.5µM*
CC(C)(C)[C@@H]1COC(=O)[C@@H](NC(=O)OCC2c3ccccc3-c3ccccc32)C/C=C\C[C@@H](CC(=O)NCCO)C(=O)N1	0.7%	·	·	-10.2%	·
COc1ccc(C(=O)NC(=S)Nc2ccc(N3CCOCC3)cc2)cc1Cl	-21.0%	-7.1%	-9.9%	-1.2%	20µM*
O=C(CSc1ccc(-c2ccccc2)nn1)NC1CCCC1	-8.1%	5.7%	7.2%	-7.1%	-24.4%
Cc1cccc(OCCOc2ccccc2C=C(C#N)C#N)c1	-15.1%	-4.9%	0.4%	-8.2%	2.51µM*
O=C1C2C3C=CC(C3=C3CCCCC3)C2C(=O)N1c1ccccc1 (stereo unspecified)	35.5µM*	16.8%	6.1%	-14.3%	15.8µM*
Cc1ccc(N(CC2CO2)S(=O)(=O)c2ccc(C)cc2)cc1 (stereo unspecified)	6.8%	1.0%	5.8%	-4.4%	?
CCCCCNC(=O)CCn1c(=O)oc2ccccc21	-1.2%	-0.7%	-2.3%	-0.2%	-0.8%
CCCSc1oc(-c2cccs2)nc1S(=O)(=O)c1ccc(C)cc1	·	·	·	-2.2%	9.7%
COc1ccc(S(=O)(=O)N2CCCCCC2)cc1NC(=O)CCNC(=O)c1ccccc1Cl	18.0%	·	·	3.1%	·

Assay outcomes (PubChem BioAssay)
